# Assay outcomes: PubChem, National Center for Advancing Translational Sciences (NCATS)
# SW480 rerep: A quantitative high throughput screen for small molecules that induce DNA re-replication in SW480 colon adenocarcinoma cells. Potency, µM (doses to about 46.1 µM), for inactives: at the top dose re-replication activation, actives largely listed as activators. 340,000 tested, 1.8% active. SW480 DNA re-replication, Hoechst DNA content imaging, 48 h; also: % of control where 0% means no effect; nearly all actives have a fitted effect of over 55% in size
#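 SW480 cells exposed to compounds for 48 hr at 37 C, 5% CO2, then Hoechst-stained 40 min. Nuclear DNA content imaged by fluorescence scanning (405 nm excitation, 500-530 nm emission); re-replication scored as increased high-intensity nuclei.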
# ELG1 repair inh: qHTS screen for small molecules that inhibit ELG1-dependent DNA repair in human embryonic kidney (HEK293T) cells expressing luciferase-tagged ELG1 | HEK293T ELG1-luciferase reporter, luminescence, 16 h; DNA damage induced by 5-fluorouridine | Potency, µM (titrated, usually from 46.1 µM), without a hit: at the top dose activity change, negative = inhibition, usual class: inhibitors | 330,000 tested, 2.3% active | AID 504467, 2011; also: % is scaled to controls: 0 for no effect and ±100 for the full control effect; nearly all actives have a fitted effect of over 55% in size
#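 Step one: seed 2,000 cells per well. Step two: pin-transfer compound or DMSO alongside 5-fluorouridine. Step three: incubate 16 hr, 37 °C, 5% CO2. Step four: add ONE-Glo, wait 30 min, read luminescence.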
# RORgamma inh: qHTS for inhibitors of ROR gamma transcriptional activity | 310,000 tested, 5.4% active | Potency, µM (series often up to 53.6 µM), inactives show top-dose activity change, negative = inhibition, hits mostly inhibitors | AID 2551, 2010 | Drosophila S2 Gal4-RORgamma UAS-luciferase reporter, 20 h | Nuclear receptor ROR-gamma (Mus musculus), P51450; also: % is scaled to controls: 0 for no effect and ±100 for the full control effect; nearly all actives have a fitted effect of over 60% in size
# Target sequence (P51450 whole entry, looked up, the tested form may be a part): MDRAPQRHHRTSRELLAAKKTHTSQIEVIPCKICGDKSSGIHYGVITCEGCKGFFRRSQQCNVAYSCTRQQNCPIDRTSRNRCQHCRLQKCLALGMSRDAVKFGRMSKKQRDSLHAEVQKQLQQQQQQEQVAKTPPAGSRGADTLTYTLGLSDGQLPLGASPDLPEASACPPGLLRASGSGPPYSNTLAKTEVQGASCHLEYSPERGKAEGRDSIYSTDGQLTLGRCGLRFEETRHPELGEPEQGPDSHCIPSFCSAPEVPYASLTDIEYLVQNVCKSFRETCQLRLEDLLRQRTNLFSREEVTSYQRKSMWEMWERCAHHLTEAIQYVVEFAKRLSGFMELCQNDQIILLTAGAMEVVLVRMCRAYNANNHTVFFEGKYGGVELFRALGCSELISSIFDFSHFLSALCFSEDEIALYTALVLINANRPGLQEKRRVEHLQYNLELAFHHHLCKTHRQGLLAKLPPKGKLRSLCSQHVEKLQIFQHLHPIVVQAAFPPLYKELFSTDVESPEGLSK
#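 Read-out: Photinus luciferase luminescence; inhibitors lower reporter signal. Insect Schneider cells with Gal4-ROR gamma fusion under metallothionein promoter, UAS reporter; 700 uM final copper sulfate induction, 20 hr, ambient temperature.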
# MCF10A rereplic: A quantitative high throughput screen for small molecules that induce DNA re-replication in MCF 10a normal breast cells | MCF 10A DNA re-replication, Hoechst nuclear intensity, 48 h | Potency, µM (doses to about 46.1 µM), without a hit: at the highest dose activity, positive = re-replication, usual class: activators | 350,000 tested, 2.9% active | AID 624296, 2012; also: % of control where 0% means no effect; nearly all actives have a fitted effect of over 50% in size
# VP16 counter: VP16 counterscreen qHTS for inhibitors of ROR gamma transcriptional activity; AID 2546, 2010; 310,000 tested, 3.5% active; Potency, µM (series often up to 53.6 µM), inactives show top-dose activity, negative = inhibition, usual class: inhibitors; Drosophila S2 Gal4-VP16 UAS-luciferase, luminescence, 20 h;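 also: Gal4-VP16 expression switched on by copper sulfate through the metallothionein promoter; % is scaled to controls: 0 for no effect and ±100 for the full control effect; nearly all actives have a fitted effect of over 50% in size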
# Starred values were filed as active, the others as inactive; ? = inconclusive; · = no result given; [ ] = remark or other dose. Only some compounds are listed: those with a hit (about 10% of all), similar ones and a draw of the others. Calls follow the shape of the dose curve; as a rule, active = well fitted curve in the direction sought with a large enough effect; inconclusive = small, poorly fitted or top-dose-only effect, or another doubt; inactive = no such curve, though single readings can be large; an effect the other way counts as inactive or inconclusive. Potency is read from the fitted curve at half-maximal effect.
SMILES,SW480 rerep,ELG1 repair inh,RORgamma inh,MCF10A rereplic,VP16 counter
Cc1ccc(S(=O)(=O)N2CCN(C(=O)c3cc(S(=O)(=O)N(C)C)ccc3N3CCCC3)CC2)c(C)c1,?,?,·,9%,·
Cc1ccc(C(C)C)c(OCc2ccc(C(=O)N/N=C/c3ccc(O)c(O)c3)cc2)c1,?,?,?,?,35µM*
O=C(Nc1ccc(F)cc1)C1CC(=O)n2cnnc2N1 (stereo unspecified),0.65µM*,3%,-12%,-29%,-15%
CCCC(=O)Nc1nc2ccc(NC(=O)c3ccccc3F)cc2s1,8.2µM*,-4%,13%,6.5µM*,-4%
COc1ccc(CN(C)C(=S)Nc2ccc(Cl)cc2)cc1,80%,?,10µM*,?,?
Cc1cccc(CN2CCN(Cc3nc4c(s3)CCCC4)CC2CCO)n1 (stereo unspecified),5%,-7%,-20%,1%,-12%
COC(=O)c1cccc(-c2ccc(C(c3c(C)[nH][nH]c3=O)c3c(C)[nH][nH]c3=O)o2)c1,?,?,11µM*,?,-15%
CC(C)N(Cc1ccccc1)C(=O)CN1C(=O)COc2ccc(S(=O)(=O)NC3CCCC3)cc21,-8%,-4%,-1%,12%,-7%
COc1cc2[nH]c(=S)nc(NCCc3ccc(C)cc3)c2cc1OC,?,-29%,0.89µM*,23µM*,6.3µM*
O=C(OCC(=O)N1CCCc2ccccc21)c1ccccc1OC(F)F,9%,-10%,·,-4%,·
CCCCOc1cccc(C(=O)Nc2ccc(NC(=O)c3cccs3)cc2)c1,6.5µM*,-6%,?,7.3µM*,0.1µM*
CCOC(=O)N1CCN(C(=O)CSCC(=O)Nc2nc(-c3ccc(OC)cc3)cs2)CC1,9%,0%,36%,?,-1%
CN(C)CCCNc1cc(C(C)(C)C)nc2c(-c3ccc(Cl)cc3)cnn12,?,?,2µM*,?,14µM*
Cc1ccc(S(=O)(=O)NNC(=O)C(=O)NNc2ccccn2)cc1,8%,0%,8.9µM*,?,-7%
O=C(Nc1csc(Cc2c(Cl)cccc2Cl)n1)NN1CCOCC1,-4%,-8%,?,20%,-4%
CCOC(=O)c1c(-c2ccccc2)csc1NC(=S)NC,?,-2%,?,18µM*,1µM*
COc1ccc(C(=O)Nc2nc3ccccc3s2)c(OC)c1,?,3.7µM*,·,?,·
CCNC(=S)NNc1ccccc1,-36%,24%,0.71µM*,8%,4µM*
CCN(CC)CCCNC1=C(Cl)C(=O)c2ccccc2C1=O,?,?,7.9µM*,?,?
CCOc1ccc(CC(=O)NNC(=S)Nc2ccccc2)cc1Br,2%,7%,-22%,5%,-18%
N#CC1=C(N)NC(SCc2ccccc2)=C(C#N)C12CCCC2,?,?,44%,18µM*,-13%
Cc1cnc(NC(=O)c2cc3ccccc3o2)s1,-9%,?,6.3µM*,2%,13µM*
COc1cccc(/C=N/NC(=S)NC2CC3CCC2C3)c1OC (stereo unspecified),-16%,?,1.6µM*,0%,2.8µM*
Cc1ccc2c(c1)c1ccc3c(c1n2C)C(=O)C=CC3=O,?,-26%,11µM*,?,11µM*
O=C(N/N=C/c1sc(N2CCOCC2)nc1-c1ccccc1)c1ccccc1F,0%,?,-1%,?,-8%
SMILES,SW480 rerep,ELG1 repair inh,RORgamma inh,MCF10A rereplic,VP16 counter
COc1ccc(N2CCN(C(CNS(=O)(=O)c3ccc4c(c3)OCCO4)c3ccco3)CC2)cc1 (stereo unspecified),-1%,15µM*,?,?,-4%
Cc1cccc2cc(CN(Cc3ccco3)C(=O)NC3CCCCC3)c(=O)[nH]c12,15%,7.3µM*,?,10%,?
O=Nc1c2cc(-c3ccccc3)[nH]nc-2c2ccccc12,5%,?,-5%,8%,1%
CCOc1ccc(N=Cc2ccccc2O)cc1,-12%,·,·,1%,·
N#CCCn1cc(C=C(C#N)C#N)c(-c2ccc(-c3ccccc3)cc2)n1,?,-19%,?,?,20µM*
O=C(C1=NNC2C(=O)N(c3ccccc3)C(=O)C12)c1nc(Cl)ccc1Cl (stereo unspecified),6%,1%,0%,-8%,0%
NNC(=O)c1nc[nH]c1C(=O)Nc1ccccn1,2%,16%,?,-2%,3%
Cc1cccc(-c2n[nH]c(=S)n2/N=C/c2cccs2)c1,1%,?,5µM*,0%,10µM*
Clc1cccc(CSc2nnc(-c3c[nH]c4ccccc34)o2)c1,-5%,0%,-21%,11µM*,-9%
CC(=O)N/N=C\c1cccc(OC/C=C/c2ccccc2)c1,?,?,0%,23%,?
Cc1ccc(NC(=O)NNS(=O)(=O)c2ccc(Br)cc2)cc1,-2%,-2%,7%,-1%,0%
Cc1cc(-c2n[nH]c(=S)n2-c2ccccc2C)cs1,0%,9%,2.8µM*,2%,6.3µM*
Cc1cccc(OCc2nnc(SCC(=O)NC3CCCC3)n2C)c1,-8%,-1%,-13%,1%,-9%
NC(=O)c1c(NC(=O)C2COc3ccccc3O2)sc2c1CCN(Cc1ccccc1)C2 (stereo unspecified),?,13%,-7%,23µM*,-25%
C#CCOCCOCCOCCNc1nc(N2CCN(C(=O)[C@H](CCCCN)n3cc(CN)nn3)CC2)nc(N2CCN(C(=O)[C@H](CCCN=C(N)N)n3cc(C(N)[C@H](C)CC)nn3)CC2)n1 (stereo partly specified),-30%[9.22 µM],27%,·,-7%,·
O=C(Nc1ccc(Cl)c(Cl)c1)c1cccc(S(=O)(=O)NCc2cccnc2)c1,-7%,?,?,?,?
COc1ccccc1NS(=O)(=O)c1cc(C(=O)Nc2ccc(S(=O)(=O)Nc3onc(C)c3C)cc2)ccc1C,-3%,·,·,0%,·
CC(C)=C1C2CCC1C1C(=O)N(c3nc(-c4ccc(F)cc4)c(C)s3)C(=O)C21 (stereo unspecified),16%[9.22 µM],-10%,4%,?,20µM*
COc1cccc(-c2nccc(NCc3ccc(OC)cc3OC)n2)c1,·,·,102%,·,-11%
COc1ccc(/C=N/Nc2nc(=O)[nH]nc2C)cc1[N+](=O)[O-],3%,14%,-4%,-7%,1%
Cc1ccc(C(=O)Cc2ccccc2)cc1,-5%,·,·,4%,·
Fc1cccc(Cn2cc(C(=S)N3CCCCC3)c3ccccc32)c1,11%,-28%,7.1µM*,9%,7.9µM*
